Results filed as inconclusive are left out. Entries that show only a call come without a potency. The source made the active and inactive calls. The call rests on the fitted dose curve; in most records, active means well fitted curve in the direction sought with a large enough effect; inconclusive means small, poorly fitted or top-dose-only effect, or another doubt; inactive means no such curve, though single readings can be large or run the other way.
Assay: qHTS Assay for Rab9 Promoter Activators: Hit Validation Using Renilla Luciferase Read-Out
Settings: Huh7 NPC1 promoter Renilla luciferase reporter, 24 h; series mostly up to 76.9 µM
How it was run: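 Huh7 cells stably carrying NPC promoter-luciferase, 1,500 cells/well, exposed to compound for 24 h at 37 deg C. Luminescence read 10 min after […] addition; validation of firefly-read primary hits.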

Row | SMILES | Potency
1 | COCC1CCN(C(=O)c2ccc3oc(Cc4ccccc4)nc3c2)C1 (stereo not drawn) | inactive
2 | N#C/C(=N\Nc1ccc(Cl)cc1)C(=N)N1CCCCC1 | inactive
3 | CCOCC(=O)Nc1c(C(=O)Nc2ccc3c(c2)OCCO3)oc2ccccc12 | inactive
4 | Cc1ccc(C(=O)Nc2ccc(N3CCN(C)CC3)nc2)cc1 | inactive
5 | CC(C)CC(=O)N1CCN(c2ccc(NC(=O)c3ccco3)cc2)CC1 | inactive
6 | O=C(CN1C(=O)COc2ccc(Cl)cc21)NCC1CCCO1 (stereo not drawn) | inactive
7 | CC1=C(C(=O)OC2CCCC(C)C2)C(c2ccccc2)NC(=O)N1 (stereo not drawn) | inactive
8 | Cc1nc(SCC(=O)NC(=O)NC(C)(C)C)nc(C)c1C | inactive
9 | Nc1nc(SCCO)[nH]c(=O)c1NC(=O)c1ccco1 | inactive
10 | COc1ccccc1C(=O)Nc1nnc(SCC(=O)NC2CCCC2)s1 | inactive
11 | COc1ccc(S(=O)(=O)NC(C(=O)NCCc2ccccn2)C(C)C)cc1 (stereo not drawn) | inactive
12 | CC(=O)[C@@H]1[C@@H](C(=O)c2ccc(C)cc2)[C@]2(C(=O)Nc3ccccc32)[C@H]2C=Cc3cc(F)ccc3N12 | inactive
13 | Cn1c(SCc2ccccc2)nnc1-c1cnccn1 | inactive
14 | Fc1ccc(-c2nc3nc4ccccc4nc3n2Cc2ccco2)cc1 | inactive
15 | Cc1ccc(N(O)C(=O)NCCCCNC(=O)N(O)c2ccc(C)cc2)cc1 | inactive
16 | COc1ccccc1NC(=S)NCc1ccc(Cl)cc1 | inactive
17 | Cc1nc(-c2ccc(S(=O)(=O)Oc3ccc(Cl)cc3Cl)s2)cs1 | inactive
18 | Cc1ccc2c(c1)sc1nc(=O)n(-c3ccccc3)c(=O)n12 | inactive
19 | COC(=O)c1ccc(NC(=O)c2ccc3nc(C)sc3c2)cc1 | inactive

Row | SMILES | Potency
20 | O=C(N/N=C/c1ccc(-c2ccc(Br)cc2)o1)c1ccc2c(c1)OCO2 | inactive
21 | C=CCc1ccc(OCCOCCNCCOC)c(OC)c1 | inactive
22 | O=C(NCC1CCCO1)C(c1ccc(F)cc1)N(Cc1ccc2c(c1)OCO2)C(=O)c1ccc(CN2CCOCC2)o1 (stereo not drawn) | inactive
23 | NNC(=O)c1cccc(S(=O)(=O)Nc2cc(Cl)ccc2Cl)c1 | inactive
24 | CCCN(CCC)CCCNC(=O)c1cc2cc3ccc(Cl)cc3nc2o1 | inactive
25 | COCCSc1ncnc2c1oc1nc3c(cc12)COC(C)(C)C3 | inactive
26 | Cc1nc2sc(C(=O)OC(C)C)c(N)c2c(C)c1C | inactive
27 | Cc1[nH]n(-c2cccc3ccccc23)c(=O)c1/C=N/c1sc2c(c1C#N)CCC2 | inactive
28 | CNC(=O)Cn1nc(C)c2ccccc2c1=O | inactive
29 | COc1ccc(NC(=O)CN(C)C(=O)c2ccc(=O)[nH]c2)cc1 | inactive
30 | O=C(CSc1nccn1Cc1ccco1)Nc1ccccc1F | inactive
31 | O=C(NC(=S)Nc1ccc(CN2CCCCC2)cc1)c1cc2ccccc2o1 | inactive
32 | Cc1c(C(O)CN2CCN(Cc3ccc4c(c3)OCO4)CC2)c2ccccc2n1C (stereo not drawn) | inactive
33 | Cc1cc(C)c2c(N)c(C(=O)Nc3ccc([N+](=O)[O-])cc3)sc2n1 | inactive
34 | NC(=O)COC(=O)c1ccc2noc(-c3ccccc3)c2c1 | inactive
35 | Cc1nc(-c2ccccn2)sc1C(=O)Nc1ccc(F)cc1F | inactive
36 | COc1ccccc1OCCCC(=O)NCc1ccco1 | inactive
37 | CCOC(=O)c1ccc(-c2nnc(-c3ccc(Cl)cc3Cl)o2)cc1 | inactive
38 | COc1cccc(C2Nc3ccccc3NC3=C2C(=O)CC(C)(C)C3)c1 (stereo not drawn) | inactive

— PubChem BioAssay AID624117 (National Center for Advancing Translational Sciences (NCATS), 2012)
